For test [1], the system named is S. cerevisiae SK1 pCDA2-eGFP (USY613), sporulating. The experiment in a line: CDA2-GFP sporulation assay sensitivity score (z-score vs DMSO controls); higher = stronger inhibition of sporulation, active = hit call of the paper.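 Also: active if sensitivity score above 5.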
For test [2], the system named is S. cerevisiae AD1-9 (efflux-pump deficient), vegetative growth in YPD. The test can be described thus: growth sensitivity score (doubling time z-score vs DMSO controls); higher = slower growth, strongly negative scores also mark growth inhibition (complete suppression), active = hit call of the paper. The method in brief:
(§1)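 Saccharomyces cerevisiae strains BY4741 and AD1-9 were seeded in rich medium in microtiter plates at an OD600 of 0.065. Compounds were added at a 1:100 dilution of DMSO stock. Optical density was read every 15 min for 24 hours on a Tecan GENios reader. Average doubling time was the time taken to reach a set generation point divided by generation number, and the growth sensitivity score was (compound mean − DMSO-control mean)/DMSO-control SD, using eight DMSO controls per experiment.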

For test [3], the system named is S. cerevisiae BY4741 (wild-type), vegetative growth in YPD. Described as above. The method in brief:
as §1

The source of these data is the supplement of paper PMC3414501.

The structures appear in SMILES notation. Counter-ions that a name gives are not always drawn.

With `Cc1nccn1CC1CCc2c(c3ccccc3n2C)C1=O` (configuration not stated) [Ondansetron hcl] (stock concentration (mM, diluted 1:100): 8.9), the “CDA2-GFP sporulation assay sensitivity score” value in test [1] was -0.41 (inactive). Besides, the figures for the growth sensitivity score in test [2] and in test [3] were -1.11 (inactive) and -0.22 (inactive), respectively.

Take `O=C(CCCN1CC=C(n2c(=O)[nH]c3ccccc32)CC1)c1ccc(F)cc1` [Droperidol] (stock concentration (mM, diluted 1:100): 10): the “CDA2-GFP sporulation assay sensitivity score” value in test [1] was 3.12 (inactive). In addition, the growth sensitivity score in test [2] is -1.57 (inactive); in test [3] it was -0.99 (inactive).

With `CO[C@H]1/C=C/O[C@@]2(C)Oc3c(C)c(O)c4c(O)c(c(/C=N/N5CCN(C6CCCC6)CC5)c(O)c4c3C2=O)NC(=O)/C(C)=C\C=C\[C@H](C)[C@H](O)[C@@H](C)[C@@H](O)[C@@H](C)[C@H](OC(C)=O)[C@@H]1C` [Rifapentine] (stock concentration (mM, diluted 1:100): 10), the “CDA2-GFP sporulation assay sensitivity score” value in test [1] was 14.2 (inactive). The figures for the growth sensitivity score in test [2] and in test [3] were -0.99 (inactive) and 0.15 (inactive), respectively.

With `C[C@]12CCC(=O)C=C1CC[C@@H]1[C@@H]2CC[C@@]2(C)[C@H]1CC[C@]2(O)C(=O)CO` [Cortodoxone] (stock concentration (mM, diluted 1:100): 10), the “CDA2-GFP sporulation assay sensitivity score” value in test [1] was 5 (inactive). Also, the growth sensitivity score in test [2] is 6.84 (active); in test [3] it was -0.69 (inactive).

As to `Nc1nc(O)c2ncn(CCC(CO)CO)c2n1` [Penciclovir] (stock concentration (mM, diluted 1:100): 10), in test [1], the “CDA2-GFP sporulation assay sensitivity score” value is 0.81 (inactive). For the same molecule, the figures for the growth sensitivity score in test [2] and in test [3] were -0.22 (inactive) and -0.88 (inactive), respectively.

Consider `Nc1ccn([C@@H]2O[C@H](CO)[C@@H](O)[C@@H]2O)c(=O)n1` [Cytarabine] (stock concentration (mM, diluted 1:100): 10), for which the “CDA2-GFP sporulation assay sensitivity score” value in test [1] was -0.45 (inactive). Further, the growth sensitivity score in test [2] is -2.83; in test [3], -0.01 (inactive).

Turning to `Cc1nc2n(c(=O)c1CCN1CCC(c3noc4cc(F)ccc34)CC1)CCCC2` [Risperidone] (stock concentration (mM, diluted 1:100): 10), the “CDA2-GFP sporulation assay sensitivity score” value in test [1] was -0.4 (inactive). The growth sensitivity score is -2.71 in test [2] and -0.68 (inactive) in test [3].

Regarding `CC[C@H](C)C(=O)O[C@H]1CCC=C2C=C[C@H](C)[C@H](CC[C@@H]3C[C@@H](O)CC(=O)O3)[C@H]21` [Mevastatin] (stock concentration (mM, diluted 1:100): 10), the “CDA2-GFP sporulation assay sensitivity score” value in test [1] was 0.51 (inactive). Further, the growth sensitivity score was 130 (active) in test [2] and 2.89 (active) in test [3].

On to `COc1ccccc1OCC(O)CN1CCN(CC(=O)Nc2c(C)cccc2C)CC1` (configuration not stated) [Ranolazine dihydrochloride] (stock concentration (mM, diluted 1:100): 8.6), for which the “CDA2-GFP sporulation assay sensitivity score” value in test [1] was -1.05 (inactive). Besides, the growth sensitivity score in test [2] is -1.41 (inactive); in test [3], -0.31 (inactive).

On to `COc1ccccc1OCCNCC(O)COc1cccc2[nH]c3ccccc3c12` (configuration not stated) [Carvedilol] (stock concentration (mM, diluted 1:100): 10), for which, in test [1], the “CDA2-GFP sporulation assay sensitivity score” value is -0.9 (inactive). The growth sensitivity score is 50.7 (active) in test [2] and 0.43 (inactive) in test [3].

For `OCCOCCN1CCN(C2=Nc3ccccc3Sc3ccccc32)CC1` [Quetiapine hemifumarate] (stock concentration (mM, diluted 1:100): 7.7), the “CDA2-GFP sporulation assay sensitivity score” value in test [1] is 9.6 (active). Also, the growth sensitivity score in test [2] is 0.31 (inactive); in test [3], 1.12 (inactive).

Turning to `Cc1ccc(NC(=O)c2ccc(CN3CCN(C)CC3)cc2)cc1Nc1nccc(-c2cccnc2)n1` [Imatinib mesylate] (stock concentration (mM, diluted 1:100): 8.4), the “CDA2-GFP sporulation assay sensitivity score” value in test [1] is 7.85 (active). In addition, the growth sensitivity score was 7.33 (active) in test [2] and 0.53 (inactive) in test [3].

As for `O=C(NCCO[N+](=O)[O-])c1cccnc1` [Nicorandil] (stock concentration (mM, diluted 1:100): 10), in test [1], the “CDA2-GFP sporulation assay sensitivity score” value was -0.11 (inactive). For the same molecule, the growth sensitivity score in test [2] is -1.47 (inactive); in test [3] it was -2.59.

Take `CN1[C@@H](CC(=O)c2ccccc2)CCC[C@H]1C[C@H](O)c1ccccc1` [Lobeline hydrochloride] (stock concentration (mM, diluted 1:100): 10): in test [1], the “CDA2-GFP sporulation assay sensitivity score” value was 2.99 (inactive). Besides, the growth sensitivity score in test [2] was -1.96 (inactive); in test [3] it was 0.72 (inactive).

Take `COCCCC/C(=N\OCCN)c1ccc(C(F)(F)F)cc1` [Fluvoxamine] (stock concentration (mM, diluted 1:100): 7.7): the “CDA2-GFP sporulation assay sensitivity score” value in test [1] was -1.51 (inactive). The growth sensitivity score in test [2] was 9.45 (active); in test [3], 2.43 (active).

Regarding `NC(=O)N1c2ccccc2CC(=O)c2ccccc21` [Trileptal] (stock concentration (mM, diluted 1:100): 10), the growth sensitivity score is 1.04 (inactive) in test [2] and 1.24 (inactive) in test [3].
